Reference: PubChem BioAssay (NCATS)
Results filed as inconclusive are left out. The source made the active and inactive calls. Unless noted, calls come from the whole dose curve; as a rule, active = well fitted curve in the direction sought with a large enough effect; inconclusive = small, poorly fitted or top-dose-only effect, or another doubt; inactive = no such curve, though single readings can be large; an effect the other way counts as inactive or inconclusive.

Key:
[1] = system: Zika virus NS2B-NS3 protease (linked construct); assay: Primary screen NINDS Rhodamine qHTS for Zika virus inhibitors (AID 1347160)
Procedure, shortened: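 Percent inhibition, normalized to uninhibited and enzyme-free controls, is fitted to a 4-parameter Hill equation. Fluorescence change comes from a 15-min cleavage of 1.5 microM bis-peptide Rhodamine110 substrate by 25 nM linked NS2B-NS3 at room temperature.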

[2] = HPAF-II Cancer Cell Toxicity qHTS against the NCATS CANVASS Library (AID 1347346)
Procedure, shortened: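 HPAF-II cells were seeded at 1000 cells/well, allowed to settle for 4 h at 37 degrees C, then exposed to compounds in an 11-point series for 72 h. Viability was read by CellTiter-Glo luminescence.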

[3] = OV-SAHO Cancer Cell Toxicity qHTS against the NCATS CANVASS Library (AID 1347348)
Procedure, shortened: (§1)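 ATP content after 72 h treatment, detected by CellTiter-Glo luminescence (15min room-temperature development), reflects cell viability. Wells contained 1000 cells and received compounds at 11 concentrations.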

[4] = Panc-1005 Cancer Cell Toxicity qHTS against the NCATS CANVASS Library (AID 1347349)
Procedure, shortened: as §1

[5] = U-118MG Cancer Cell Toxicity qHTS against the NCATS CANVASS Library (AID 1347351)
Procedure, shortened: as §1

[6] = A2780 Cisplatin Sensitive Ovarian Cancer Cell Toxicity qHTS against the NCATS CANVASS Library (AID 1347353)
Procedure, shortened: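 A2780 cisplatin-sensitive cells (750 per well) were seeded, left 4 h at 37 °C, then pin-dosed in an 11-point series. After 72 h at 37 °C/5% CO2, viability was measured as ATPLite luminescence.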

[7] = UWB1.289-WTBRCA1 Cancer Cell Toxicity qHTS against the NCATS CANVASS Library (AID 1347354)
Procedure, shortened: (§2)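 Cells were seeded at 1000 per well and allowed to settle 4 hours at 37 degrees C before pin transfer of compounds as an 11-point series. Viability was read by CellTiter-Glo luminescence after 72 hours' exposure.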

[8] = HEK-293 Cancer Cell Toxicity qHTS against the NCATS CANVASS Library (AID 1347355)
Procedure, shortened: as §2

[9] = HPAF-II 24hr Apoptosis Induction qHTS against the NCATS CANVASS Library (AID 1347356)
Procedure, shortened: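 HPAF-II cells (500/well) in DMEM + 10% FBS were treated with an 11-point compound series for 24 hours at 37 degrees C. Caspase-3/7 activity was then read by Caspase-Glo DEVD luminescence after 15 min.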

[10] = HEK293 18hr Apoptosis Induction qHTS against the NCATS CANVASS Library (AID 1347357)
Procedure, shortened: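 HEK293 cells (500/well, DMEM + 10% FBS) treated with an 11-point series for 18 h at 37 degrees C. Caspase-3/7 activity read by Caspase-Glo luminescence after 15 min at room temperature.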

[11] = HEK293 24hr Apoptosis Induction qHTS against the NCATS CANVASS Library (AID 1347359)
Procedure, shortened: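 Caspase-3/7 activation measured as luminescence from the DEVD-based Caspase-Glo reagent, 15 min at room temperature, following 24-hour compound treatment of HEK293 cells.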

[12] = HPAF-II 18hr Apoptosis Induction qHTS against the NCATS CANVASS Library (AID 1347360)
Procedure, shortened: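 HPAF-II cells at 500/well were exposed for 18 h at 37 C to an 11-point compound series. Caspase-3/7 activity was read by Caspase-Glo luminescence after 15 min at RT.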

[13] = HEK293 12hr Apoptosis Induction qHTS against the NCATS CANVASS Library (AID 1347361)
Procedure, shortened: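 HEK293 cells (500/well) were exposed to an 11-point qHTS concentration series for 12 hours at 37 degrees C. Caspase-3/7 activity was then read by DEVD-substrate luciferase luminescence after 15 min at room temperature.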

[14] = biological target: Luciferin 4-monooxygenase (Photinus pyralis) (UniProt P08659); assay: Firefly luciferase counterscreen qHTS: Assay Interference Panel against the NCATS CANVASS Library (AID 1347363)
Luciferin 4-monooxygenase (Photinus pyralis), sequence (P08659 whole entry, looked up): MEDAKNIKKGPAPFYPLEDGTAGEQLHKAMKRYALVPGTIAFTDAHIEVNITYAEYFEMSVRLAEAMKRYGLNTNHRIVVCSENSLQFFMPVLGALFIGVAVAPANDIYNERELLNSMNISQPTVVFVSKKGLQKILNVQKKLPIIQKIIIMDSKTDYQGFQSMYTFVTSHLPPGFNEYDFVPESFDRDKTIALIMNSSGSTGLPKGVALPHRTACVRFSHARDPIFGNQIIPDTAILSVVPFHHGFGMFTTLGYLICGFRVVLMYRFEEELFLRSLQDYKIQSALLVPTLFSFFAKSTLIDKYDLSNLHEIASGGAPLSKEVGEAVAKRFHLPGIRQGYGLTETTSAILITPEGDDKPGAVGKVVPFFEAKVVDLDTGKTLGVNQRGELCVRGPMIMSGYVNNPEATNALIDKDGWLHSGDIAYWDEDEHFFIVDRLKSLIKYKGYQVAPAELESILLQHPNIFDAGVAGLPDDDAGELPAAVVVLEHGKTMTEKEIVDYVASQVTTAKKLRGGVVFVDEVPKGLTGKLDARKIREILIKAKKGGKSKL
Procedure, shortened: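 Luminescence inhibition readout: compounds (11-point qHTS) sat 15 min at room temperature with substrate mix (0.013 mM luciferin and ATP), then firefly luciferase was added and signal read 5 min later.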

[15] = KB-8-5-11 Cancer Cell Toxicity qHTS against the NCATS CANVASS Library (AID 1347364)
Procedure, shortened: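 KB-8-5-11 cells (500/well) in DMEM + 10% FBS were exposed to compounds in an 11-point qHTS series for 72 hr at 37C, 5% CO2. Viability was read by CellTiter-Glo luminescence.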

[16] = KB-3-1 Cancer Cell Toxicity qHTS against the NCATS CANVASS Library (AID 1347366)
Procedure, shortened: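 KB-3-1 cells (500/well) in DMEM with 10% FBS were exposed to compounds for 72 h at 37C. Viability was read by CellTiter-Glo luminescence.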

[17] = qHTS for ATAD5 Agonist screened against the NCATS CANVASS Library (AID 1347367)
Procedure, shortened: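 Luciferase reporter under ATAD5 control, stably integrated in HEK293T cells (2000/well). Compounds (11 points) incubated 16 h at 37C; viability read first by CellTiter-Fluor, then luminescence reporting ATAD5 activation. MMS positive control.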

[18] = MCF7 Cancer Cell Toxicity qHTS against the NCATS CANVASS Library (AID 1347369)
Procedure, shortened: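 MCF7 cells (500/well) were exposed 72 h at 37 °C to compounds in an 11-point series. Viability was read as ATP content by CellTiterGlo luminescence.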

[19] = J3T Cancer Cell Toxicity qHTS against the NCATS CANVASS Library (AID 1347371)
Procedure, shortened: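 J3T dog glioma cells (500 cells/well) were exposed to compounds in an 11-point series for 72 hr at 37C, 5% CO2. Cytotoxicity was read as ATP content by CellTiterGlo luminescence.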

[20] = biological target: Nuclear receptor subfamily 1 group I member 3 (Homo sapiens) (UniProt Q14994); assay: qHTS for Constitutive Androstane Receptor (CAR) Antagonist screened against the NCATS CANVASS Library (AID 1347372)
Nuclear receptor subfamily 1 group I member 3 (Homo sapiens), sequence (Q14994 whole entry, looked up): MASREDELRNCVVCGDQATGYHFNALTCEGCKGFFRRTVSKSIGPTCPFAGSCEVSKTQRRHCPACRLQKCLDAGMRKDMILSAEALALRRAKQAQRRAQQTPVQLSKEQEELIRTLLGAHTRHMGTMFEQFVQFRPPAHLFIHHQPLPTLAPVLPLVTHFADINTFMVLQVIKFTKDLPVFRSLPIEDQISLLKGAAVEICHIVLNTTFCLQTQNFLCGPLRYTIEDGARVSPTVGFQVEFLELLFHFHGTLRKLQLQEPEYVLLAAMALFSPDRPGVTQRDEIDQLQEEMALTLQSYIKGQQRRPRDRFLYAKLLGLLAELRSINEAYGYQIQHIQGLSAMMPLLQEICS
Procedure, shortened: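 HepG2-CYP2B6-hCAR double-stable cells plated, 4hr attach; cpd pin-transferred; CITCO 50 nM final; 24hr 37C/5% CO2; CellTiter-Fluor 1hr (fluorescence), then ONE-Glo luminescence.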

[21] = biological target: Nuclear receptor subfamily 1 group I member 3 (Homo sapiens) (UniProt Q14994); assay: qHTS for Constitutive Androstane Receptor (CAR) Agonist screened against the NCATS CANVASS Library (AID 1347373)
Procedure, shortened: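 HepG2 cells stably expressing hCAR and a CYP2B6-2.2kb luciferase reporter were treated for 24hr at 37C with compounds (11-point qHTS) in the presence of 1.5uM PK11195. Reporter activation was read by ONE-Glo luminescence.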

[22] = qHTS for Hypoxia signaling pathway (HIF-1) antagonists against the NCATS CANVASS Library (AID 1347374)
Procedure, shortened: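 HRE-bla ME-180 cells (2,000/well, 0.5% dialyzed FBS) were pre-incubated 5 h, then given an 11-point compound series plus CoCl2 (60 uM solution as added) for 17 h at 37C. CCF4 β-lactamase read (ex 405, em 460/530 nm) after 2 h at RT.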

[23] = qHTS for Hypoxia signaling pathway (HIF-1) agonists against the NCATS CANVASS Library (AID 1347375)
Procedure, shortened: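 HRE-bla ME-180 cells (beta-lactamase reporter under hypoxia responsive element) in 0.5% dialyzed FBS medium, 5 h at 37C, then compound 17 h, 11-point qHTS series. CCF4-AM FRET substrate 2 h RT; 460/530 nm emission read.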

[24] = 10-beta competent E. coli microbial cell viability qHTS against the NCATS CANVASS Library (AID 1347376)
Procedure, shortened: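 10-beta competent E. coli (0.9 OD culture diluted to 0.2 OD) exposed to compounds in an 11-point qHTS series, incubated overnight at 37C, 5% CO2. Viability read as ATP by BacTiter-Glo luminescence after 20 min at room temperature.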

[25] = qHTS for Inflammasome Signaling Inhibitors: IL-1-beta AlphaLISA screen against the NCATS CANVASS Library (AID 1347379)
Procedure, shortened: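 Human THP-1 cells were pretreated 1 hr at 37 °C with compounds (up to 57.5 uM final), then stimulated with LPS (250 ng/mL final) and ATP (1.25 mM final). Secreted IL-1B was read by AlphaLISA after 16 hr.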

[26] = Inflammasome Signaling qHTS Counterscreen: IL-1-beta AlphaLISA counterscreen against the NCATS CANVASS Library (AID 1347381)
Procedure, shortened: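 To flag interference with the AlphaLISA read-out, a known amount of purified IL-1-beta (4 pg) replaced cell supernatant. Detection used anti-IL-1-beta acceptor beads, biotinylated antibody and streptavidin donor beads at room temperature.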

[27] = qHTS for Activators of p53 Stress Response Pathway screened against the NCATS CANVASS Library (AID 1347388)
Procedure, shortened: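 Beta-lactamase reporter driven by p53 response elements in HCT-116 cells, read as the 460 nm/530 nm emission ratio after CCF4 loading, following 16 h of exposure to an 11-point series. Cell viability was measured in the same wells by CellTiter-Glo luminescence.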

[28] = Secretion counterscreen for inhibitors of the SERCaMP assay screened against the NCATS CANVASS Library (AID 1347390)
Procedure, shortened: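 SH-SY5Y cells with constitutively secreted GLuc reporter, 1000 cells/well, treated 20 h at 37C with compounds at 0.001 - 77 uM final; secreted luciferase read as luminescence after coelenterazine; Brefeldin A as positive control.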

[29] = qHTS for activators of dead-cell proteases activity screened against the NCATS CANVASS Library (AID 1347392)
Procedure, shortened: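 Compounds are pin-transferred onto attached HepG2 cells, giving 11 final concentrations. After 5 h at 37C, AAF-aminoluciferin reagent is added and luminescence is recorded at room temperature.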

[30] = qHTS for inhibitors of ER calcium dysfunction: SERCaMP assay screened against the NCATS CANVASS Library (AID 1347393)
Procedure, shortened: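 Thapsigargin-induced ER calcium depletion drives GLuc-SERCaMP secretion from SH-SY5Y cells; compounds given 16 h beforehand were scored by lowered coelenterazine luminescence after 4 h challenge.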

[31] = Vero-766 cells viability qHTS against the NCATS CANVASS Library: Counterscreen for Zika virus inhibition assay (AID 1347394)
Procedure, shortened: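 Vero 766 cells (1000/well), without Zika virus, were exposed to compounds for 72 h at 37C. Viability was measured by CellTiter Glo luminescence. Media-only wells served as 100% inhibition.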

[32] = qHTS for inhibitors of Wild type Zika virus screened against the NCATS CANVASS Library (AID 1347396)
Procedure, shortened: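 Using ATP-based luminescence (CellTiter Glo), this screen scores rescue of Vero 766 cells from wild-type Zika killing at 72 h post-infection. Compounds are tested in a concentration series.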

[33] = Redox Reaction Profiling qHTS: Assay Interference Panel against the NCATS CANVASS Library (AID 1347401)
Procedure, shortened: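 Cell-free redox surrogate: 5 uM resazurin + 200 uM DTT, 50 mM HEPES pH 7.3/50 mM NaCl; cpds pinned, 11-pt qHTS; Ex525/Em598 read t0 and t=15 min, dark.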

[34] = qHTS for inhibitors of Rabies Virus screened against the NCATS CANVASS Library (AID 1347402; calls by dose curve)
[35] = Counterscreen qHTS for small molecule stabilizers of the endoplasmic reticulum resident proteome: GLuc-NoTag assay (AID 1508627)
Procedure, shortened: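 Luminescence of Gaussia luciferase secreted into the medium (coelenterazine, 0.07x final, unlysed cells) was the read-out. Human SH-SY5Y neuroblastoma cells constitutively secreting untagged GLuc received compound for 19 h, then 100 nM thapsigargin for 4 h.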

[36] = Confirmatory qHTS for small molecule stabilizers of the endoplasmic reticulum resident proteome: Secreted ER Calcium Modulated Protein (SERCaMP) assay (AID 1508628)
Procedure, shortened: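 We seeded SH-SY5Y-GLuc-SERCaMP cells, added compounds (three concentrations in the primary run, eleven up to 76.6 uM in confirmation), incubated 16 h, depleted ER calcium with thapsigargin, and read luciferase 4 h later.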

In the case of `C[C@]12CC(O)C3[C@@H](CCC4C[C@@H](O)CC[C@@]43CO)[C@@]1(O)CCC2C1=CC(=O)OC1` (stereo partly specified), the Potency [1] is reported as 62.1 µM (active), the Potency [2] is reported as “inactive” and the Potency [3] is reported as “inactive”. For the same compound, the Potency [4] was “inactive”, the Potency [5] was “inactive” and the Potency [6] was “inactive”. For the same compound, the Potency [7] was “inactive”, the Potency [8] was “inactive” and the outcome [9] was “inactive”. For the same compound, the Potency [10] was “inactive”, the Potency [11] was “inactive” and the outcome [12] was “inactive”. The Potency [13] was “inactive”, the outcome [14] was “inactive” and the Potency [15] was “inactive”. For the same compound, the Potency [16] was “inactive”, the Potency [17] was “inactive” and the Potency [18] was “inactive”. For the same compound, the Potency [19] was “inactive”, the Potency [20] was “inactive” and the outcome [21] was “inactive”. The Potency [22] was “inactive”, the Potency [23] was “inactive” and the outcome [24] was “inactive”. The Potency [25] was “inactive”, the outcome [26] was “inactive” and the Potency [27] was “inactive”. For the same compound, the Potency [28] was “inactive”, the Potency [29] was “inactive” and the Potency [30] was “inactive”. For the same compound, the Potency [31] was “inactive”, the Potency [32] was “inactive” and the Potency [33] was “inactive”. The outcome [34] was “inactive”.

For `c1ccc2sc(C3(N4CCCC4)CCCCC3)cc2c1`, the Potency [35] was “inactive” and the Potency [36] was 39.8 µM (active).
